Whole data set: some 68,000 sequences, median “fluorescence intensity (a.u.)” near 9,100, cut for the highest 2% near 16,000. Many of the other results were omitted from the sample, so the highest values are more common in it than they were.

OsWRKY34, sequence (Q0JBA9 entry or part of it): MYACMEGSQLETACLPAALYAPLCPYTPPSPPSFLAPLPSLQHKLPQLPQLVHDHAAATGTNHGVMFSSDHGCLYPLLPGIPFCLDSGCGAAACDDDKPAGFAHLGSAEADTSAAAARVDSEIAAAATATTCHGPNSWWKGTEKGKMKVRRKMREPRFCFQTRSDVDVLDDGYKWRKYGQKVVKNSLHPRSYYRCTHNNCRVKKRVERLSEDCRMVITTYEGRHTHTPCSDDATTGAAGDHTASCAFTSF

The experiment addresses OsWRKY34 (Oryza sativa, UniProt Q0JBA9 1-250). Briefly: protein-binding microarray (RPBM); PBS, 2% BSA, 51.3 ng/ul salmon testes DNA, 50 uM zinc acetate, 200 nM TF, 25 C, 1 h; high values mean tight binding. The settings on record: protein: recombinant; tags: N-terminal polyhistidine and DsRed monomer fusion (pET32a); label: CyDye5-dUTP incorporated in the synthesized complementary strand; 3' TTTTT single-stranded linker to array surface; dsDNA, one strand shown. The procedure, abridged:
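For the binding signal, per-feature fluorescence intensity was read in arbitrary units on an Axon 4000B scanner. Before scanning, a 2% BSA-blocked custom Agilent array made double-stranded with Cy5-dUTP was washed after 1 h at 25 °C with 200 nM protein and 50 µM zinc acetate. The proteins were Ni–NTA-purified transcription factors with N-terminal polyhistidine and DsRed fusions, expressed in E. coli BL21-CodonPlus.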
With “CATGTTAGATGTTTTTTTTCTTGTTACTCTTTTTTATTTTCGGAGTCACCTAGTGCAG”, the binding signal is 13300 fluorescence intensity (a.u.).
In the case of “TCCTCTCTCTCTCTCTCTCTCTCTCCTCCTTTGGAGTTGTCGGAGTCACCTAGTGCAG” it was 10500 fluorescence intensity (a.u.); in that of “AACGATTTGCATGTCATACAGATACATCACATTTCTTTCTCGGAGTCACCTAGTGCAG”, 8520 fluorescence intensity (a.u.); in that of “AGGTTGCCAGCGTGTGGGGTGGGTTATTTTCGTGTGCGGGCGGAGTCACCTAGTGCAG”, 11100 fluorescence intensity (a.u.).
The result for “CATGCCAATCATAAATAATGACATATTGGTTGACTTTTTGCGGAGTCACCTAGTGCAG” reads 11000 fluorescence intensity (a.u.).
In the case of “TTCACACACGAGTAATTGCAGCCTTGCTTTCTCGAAAAAACGGAGTCACCTAGTGCAG” it was 17100 fluorescence intensity (a.u.).
In the case of “TTTTATAATATGTTATTGTAGCAGTTTTTGTGAGCTATTACGGAGTCACCTAGTGCAG”, the binding signal was 8100 fluorescence intensity (a.u.).
As for “TGGTTTGGTTGTGGTAGATCTTTTTTACTTATTGCTACCACGGAGTCACCTAGTGCAG”, the binding signal was 15800 fluorescence intensity (a.u.).
The result for “GCCAGACCGCCACCGTCCGTTTCCACAACCGTGCCAGTGCCGGAGTCACCTAGTGCAG” reads 10700 fluorescence intensity (a.u.); that for “CCGTTTTAAAATGTTTGACACCGTTGACTTTTTAGTACATCGGAGTCACCTAGTGCAG”, 26100 fluorescence intensity (a.u.); that for “CGTTGTCGCCACCACCACCGCCGCCGTCGCCACAACTCCGCGGAGTCACCTAGTGCAG”, 20500 fluorescence intensity (a.u.).
Take “TGAGTTTTTGTTTGTATTGTTTGACTACTCGTCTTATTCACGGAGTCACCTAGTGCAG”: the binding signal is 10400 fluorescence intensity (a.u.).
The result for “GCCTCGACATGCGCGTCCGATTTATCCCCTTTTTTTTTTTCGGAGTCACCTAGTGCAG” reads 8470 fluorescence intensity (a.u.); that for “CTTACTACCTCCGTATTTTAGTGTATGATGCCGTTGACTTCGGAGTCACCTAGTGCAG”, 14500 fluorescence intensity (a.u.); that for “TTTGTGGGTGATGGTGGGTGGGAGTGGGATAGGGCGGCCCCGGAGTCACCTAGTGCAG”, 17000 fluorescence intensity (a.u.).
In the case of “GTACGTACAACATTGTGTATCTGTTTTGTAAGTTATTAACCGGAGTCACCTAGTGCAG”, the binding signal was 9710 fluorescence intensity (a.u.).
As to “GTTGGTGTCCATCCGTTTCCGAGCCATTTTCATCCCTAATCGGAGTCACCTAGTGCAG”, the binding signal was 11600 fluorescence intensity (a.u.).
For “ACAAATTTGTAGCCCGCTGCTCTTCTCTCTCATCTTTTATCGGAGTCACCTAGTGCAG”, the binding signal was 9220 fluorescence intensity (a.u.).
For the sequence “AACTTCGCAAGAGGCATGCTCTCCAGCCTCAATTTTCATGCGGAGTCACCTAGTGCAG”, the binding signal was 8410 fluorescence intensity (a.u.).
“TTTCCGCATTTCCGCTCCTCTCTTTTTTACCCTTGACATGCGGAGTCACCTAGTGCAG”: the binding signal is 8530 fluorescence intensity (a.u.).
For “AACCCACCTCTTTCGTTTTCCGCGCGTACGCTTTTCAAACCGGAGTCACCTAGTGCAG”, the binding signal was 8710 fluorescence intensity (a.u.).
In the case of “TAATACACTAGCCCCAATGTTTGTTTGCCTAATCTACTCTCGGAGTCACCTAGTGCAG”, the binding signal is 9080 fluorescence intensity (a.u.).
“CTATTCTTGTGCATTCTGTTTTTTATCGTACATGCTACAGCGGAGTCACCTAGTGCAG”: the binding signal was 11800 fluorescence intensity (a.u.).
“TAATACTCCCTCCGTATTTTAATGTATGATGCCGTTGACTCGGAGTCACCTAGTGCAG”: the binding signal is 10600 fluorescence intensity (a.u.).
The result for “ACCTGACTAGCAAGCAACAATCATGTAACTTTTCACCTTTCGGAGTCACCTAGTGCAG” reads 8070 fluorescence intensity (a.u.); that for “GAGGTGACGCTGCCGCCGGCGGTGGGCGGAGTGGGAGGGGCGGAGTCACCTAGTGCAG”, 8390 fluorescence intensity (a.u.).
On to “CTCTCTCCTACTGTAGGCCACCACCACCGCGACCGCACGACGGAGTCACCTAGTGCAG”, for which the binding signal was 9340 fluorescence intensity (a.u.).
In the case of “TTGAAACTAAACAAGGCATTTAGCTCAAACCCTCATTGACCGGAGTCACCTAGTGCAG”, the binding signal was 8470 fluorescence intensity (a.u.).
Regarding “CGCTTTCCTCTCCGGCAACGACCTCGCAGCTGTGGCCACCCGGAGTCACCTAGTGCAG”, the binding signal was 18600 fluorescence intensity (a.u.).
For “GTTTGACACTTTTAGTACGTGTTTGACCATTTGTTTTATTCGGAGTCACCTAGTGCAG”, the binding signal was 10200 fluorescence intensity (a.u.).
In the case of “AATAAGACGAAAAGTCAAACGTTTGTCAAAAAGTCAACGGCGGAGTCACCTAGTGCAG”, the binding signal is 8290 fluorescence intensity (a.u.).
In the case of “CACCCACCAAGTACTCTTTTTACTTTTACCACAGCGCATACGGAGTCACCTAGTGCAG” it was 9050 fluorescence intensity (a.u.).
Regarding “TGTTTATTTTTTTCGTTAAATTTGATTGTTTCCATTTGCACGGAGTCACCTAGTGCAG”, the binding signal is 9770 fluorescence intensity (a.u.).
In the case of “TCTCTCGCCGATTCCGCCACCGCCGCCGCGCCGCGCCTCGCGGAGTCACCTAGTGCAG” it was 9420 fluorescence intensity (a.u.); in that of “ATTTCTTGGAGACCGTTGACTCCTCTCTCTCTATTTCCATCGGAGTCACCTAGTGCAG”, 12400 fluorescence intensity (a.u.).
“TTTTTTTTTCCTTTTGCTGACATGCATTATGTTTTCTATTCGGAGTCACCTAGTGCAG”: the binding signal was 10000 fluorescence intensity (a.u.).
On to “TTCACGTGTGTTTTGTGTAGTTTTCTACCAGTTTGTTGAACGGAGTCACCTAGTGCAG”, for which the binding signal is 8470 fluorescence intensity (a.u.).
On to “GGGTTTGGGGATCGATTGATTTATAGGCTTTTTTGTTTTTCGGAGTCACCTAGTGCAG”, for which the binding signal was 8810 fluorescence intensity (a.u.).
For the sequence “GACAACCTGGAGCCCGACGACGACGAGGGGATGGGGAGGGCGGAGTCACCTAGTGCAG”, the binding signal was 8810 fluorescence intensity (a.u.).
For the sequence “ATATTACTGGTGTTTACTTGCTTTTCTTTTTTTAAAAAAACGGAGTCACCTAGTGCAG”, the binding signal was 9160 fluorescence intensity (a.u.).
“AGATGTTTTGACTTTAGTCAAAGTCAAACTGCTTTAAGTTCGGAGTCACCTAGTGCAG”: the binding signal is 11800 fluorescence intensity (a.u.).
The result for “GTTCTCGTCGTTCGTGTTCTTCTGCTTCGGTTTCGTGGTGCGGAGTCACCTAGTGCAG” reads 11900 fluorescence intensity (a.u.); that for “TGCCACCACCTTACCCTTTGCCAACATGCATCCGCTCCAACGGAGTCACCTAGTGCAG”, 19100 fluorescence intensity (a.u.).

The values are drawn from paper PMC7819943, “Rice protein-binding microarrays: a tool to detect cis-acting elements near promoter regions in rice”.
